# Laboratory results from PubChem BioAssay (NCATS).
# Results filed as inconclusive are left out. Where a call stands in place of a potency, no number is given. Values without a mark were called inactive. Active and inactive are the calls of the source. Calls come from the whole dose curve; as a rule, active = well fitted curve in the direction sought with a large enough effect; inconclusive = small, poorly fitted or top-dose-only effect, or another doubt; inactive = no such curve, though single readings can be large; an effect the other way counts as inactive or inconclusive.
# Key:
# [1] = biological target: ATP-dependent 6-phosphofructokinase (Trypanosoma brucei brucei) (UniProt O15648); experiment: qHTS Assay to Find Inhibitors of T. brucei phosphofructokinase: hit validation (AID 492961);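 note: luminescence reports ADP formed as PFK phosphorylates fructose-6-phosphate with ATP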
# Summary of the method: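 Compounds titrated; %activity normalized to 0x and 1x enzyme controls, curve-fitted. Readout: ADP-Glo luminescence after 45 min room-temperature reaction of 1.25 nM PFK, 0.1 mM ATP, 0.5 mM F6P, pH 8.0.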
# [2] = qHTS profiling for inhibitors of Plasmodium falciparum proliferation (AID 504749); note: potency is the fitted concentration of half-maximal effect; for all read-outs here: nearly all actives have a fitted effect of over 60% in size; conditions: P. falciparum in erythrocytes, SYBR Green DNA, 72 h; for activity, negative = inhibition: at 28.7 µM (top of the series)
# Summary of the method: (§1)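 SYBR Green fluorescence (ex 485 nm, em 535 nm) reports parasite DNA after 72 h compound exposure of infected red cells at 0.3% parasitemia, 2.5% hematocrit; signal normalized to 0.29 uM artemisinin and vehicle wells.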
# 3D7 = experiment: as above; conditions: P. falciparum in erythrocytes, SYBR Green DNA, 72 h; series mostly up to 28.7 µM
# Summary of the method: as §1
# ATS189 = experiment: as above; conditions: P. falciparum in erythrocytes, SYBR Green DNA, 72 h; series mostly up to 28.7 µM
# Summary of the method: as §1
# ATS95 = experiment: as above; conditions: P. falciparum in erythrocytes, SYBR Green DNA, 72 h; series mostly up to 28.7 µM
# Summary of the method: as §1
# C2A = experiment: as above; conditions: P. falciparum in erythrocytes, SYBR Green DNA, 72 h; series mostly up to 28.7 µM
# Summary of the method: as §1
# CP185 = experiment: as above; conditions: P. falciparum in erythrocytes, SYBR Green DNA, 72 h; series mostly up to 28.7 µM
# Summary of the method: as §1
# CP191 = experiment: as above; conditions: P. falciparum in erythrocytes, SYBR Green DNA, 72 h; series mostly up to 28.7 µM
# Summary of the method: as §1
# CP217 = experiment: as above; conditions: P. falciparum in erythrocytes, SYBR Green DNA, 72 h; series mostly up to 28.7 µM
# Summary of the method: as §1
# CP238 = experiment: as above; conditions: P. falciparum in erythrocytes, SYBR Green DNA, 72 h; series mostly up to 28.7 µM
# Summary of the method: as §1
# CP250 = experiment: as above; conditions: P. falciparum in erythrocytes, SYBR Green DNA, 72 h; series mostly up to 28.7 µM
# Summary of the method: as §1
# CP252 = experiment: as above; conditions: P. falciparum in erythrocytes, SYBR Green DNA, 72 h; series mostly up to 28.7 µM
# Summary of the method: as §1
# CP256 = experiment: as above; conditions: P. falciparum in erythrocytes, SYBR Green DNA, 72 h; series mostly up to 28.7 µM
# Summary of the method: as §1
# CP262 = experiment: as above; conditions: P. falciparum in erythrocytes, SYBR Green DNA, 72 h; series mostly up to 28.7 µM
# Summary of the method: as §1
# CP265 = experiment: as above; conditions: P. falciparum in erythrocytes, SYBR Green DNA, 72 h; series mostly up to 28.7 µM
# Summary of the method: as §1
# CP286 = experiment: as above; conditions: P. falciparum in erythrocytes, SYBR Green DNA, 72 h; series mostly up to 28.7 µM
# Summary of the method: as §1
# DFO2036 = experiment: as above; conditions: P. falciparum in erythrocytes, SYBR Green DNA, 72 h; series mostly up to 28.7 µM
# Summary of the method: as §1
# Dd2 = experiment: as above; conditions: P. falciparum in erythrocytes, SYBR Green DNA, 72 h; series mostly up to 28.7 µM
# Summary of the method: as §1
# HB3 = experiment: as above; conditions: P. falciparum in erythrocytes, SYBR Green DNA, 72 h; series mostly up to 28.7 µM
# Summary of the method: as §1
# P94_40 = experiment: as above; conditions: P. falciparum in erythrocytes, SYBR Green DNA, 72 h; series mostly up to 28.7 µM
# Summary of the method: as §1
# Sequence of ATP-dependent 6-phosphofructokinase (Trypanosoma brucei brucei) (O15648 whole entry, looked up): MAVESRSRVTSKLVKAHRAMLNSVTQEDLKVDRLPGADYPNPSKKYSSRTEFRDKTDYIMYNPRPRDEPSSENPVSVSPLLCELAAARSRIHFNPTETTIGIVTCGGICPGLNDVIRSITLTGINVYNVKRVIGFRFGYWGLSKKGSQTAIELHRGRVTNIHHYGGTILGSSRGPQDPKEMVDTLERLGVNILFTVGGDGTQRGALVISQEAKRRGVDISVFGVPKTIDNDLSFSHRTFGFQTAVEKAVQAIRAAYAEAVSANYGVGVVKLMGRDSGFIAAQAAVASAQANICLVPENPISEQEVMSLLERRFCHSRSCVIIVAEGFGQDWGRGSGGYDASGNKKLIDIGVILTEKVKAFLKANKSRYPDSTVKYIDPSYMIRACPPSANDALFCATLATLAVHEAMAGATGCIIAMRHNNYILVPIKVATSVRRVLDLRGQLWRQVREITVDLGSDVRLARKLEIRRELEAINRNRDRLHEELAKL
smiles,measurement,setting,value
O=C(O)c1ccc(N[C@@H]2OC[C@@H](O)[C@@H](O)[C@@H]2O)cc1,Potency,[1],inactive
same,"activity, negative = inhibition",[2]; parasite line A,8.43%
same,"activity, negative = inhibition",[2]; parasite line B,9.05%
same,Potency,3D7,inactive
same,Potency,ATS189,inactive
same,Potency,ATS95,inactive
same,Potency,C2A,inactive
same,Potency,CP185,inactive
same,Potency,CP191,inactive
same,Potency,CP217,inactive
same,Potency,CP238,inactive
same,Potency,CP250,inactive
same,Potency,CP252,inactive
same,Potency,CP256,inactive
same,Potency,CP262,inactive
same,Potency,CP265,inactive
same,Potency,CP286,inactive
same,Potency,DFO2036,inactive
same,Potency,Dd2,inactive
same,Potency,HB3,inactive
same,Potency,P94_40,inactive
COc1ccc2cc1Oc1cc3c(cc1OC)CC[N+](C)(C)C3Cc1ccc(cc1)Oc1c(OC)c(OC)cc3c1C(C2)[N+](C)(C)CC3 (centres undefined),Potency,[1],inactive
same,"activity, negative = inhibition",[2]; parasite line A,13.3%
same,"activity, negative = inhibition",[2]; parasite line B,0.155%
same,Potency,3D7,inactive
same,Potency,ATS189,inactive
same,Potency,ATS95,inactive
same,Potency,C2A,inactive
same,Potency,CP185,inactive
same,Potency,CP191,inactive
same,Potency,CP217,inactive
same,Potency,CP238,inactive
same,Potency,CP250,inactive
same,Potency,CP252,inactive
same,Potency,CP256,inactive
same,Potency,CP262,inactive
same,Potency,CP265,inactive
same,Potency,CP286,inactive
same,Potency,DFO2036,inactive
same,Potency,Dd2,inactive
same,Potency,HB3,inactive
same,Potency,P94_40,inactive
CC(=O)C1(O)Cc2c(O)c3c(c(O)c2C(OC2CC(N)C(O)C(C)O2)C1)C(=O)c1c(O)cccc1C3=O (centres undefined),Potency,[1],inactive
same,Potency,[2]; parasite line A,5010 nM (active)
same,Potency,[2]; parasite line B,11200 nM (active)
same,Potency,3D7,3160 nM (active)
same,Potency,ATS189,8910 nM (active)
same,Potency,ATS95,6310 nM (active)
same,Potency,C2A,8910 nM (active)
same,Potency,CP185,7940 nM (active)
same,Potency,CP191,5010 nM (active)
same,Potency,CP217,10000 nM (active)
same,Potency,CP238,8910 nM (active)
same,Potency,CP250,11200 nM (active)
same,Potency,CP252,8910 nM (active)
same,Potency,CP256,10000 nM (active)
same,Potency,CP262,12000 nM (active)
same,Potency,CP265,10000 nM (active)
same,Potency,CP286,3160 nM (active)
same,Potency,DFO2036,7940 nM (active)
same,Potency,Dd2,4470 nM (active)
same,Potency,HB3,6310 nM (active)
same,Potency,P94_40,5010 nM (active)
CO/N=C(/C(=O)N[C@@H]1C(=O)N2C(C(=O)O)=C(CSC(=O)c3ccco3)CSC12)c1csc(N)n1 (some centres undefined),Potency,[1],inactive
same,"activity, negative = inhibition",[2]; parasite line A,2.76%
same,"activity, negative = inhibition",[2]; parasite line B,0.141%
same,Potency,3D7,inactive
same,Potency,ATS189,inactive
same,Potency,ATS95,inactive
same,Potency,C2A,inactive
same,Potency,CP185,inactive
same,Potency,CP191,inactive
same,Potency,CP217,inactive
same,Potency,CP238,inactive
same,Potency,CP250,inactive
same,Potency,CP252,inactive
same,Potency,CP256,inactive
same,Potency,CP262,inactive
same,Potency,CP265,inactive
same,Potency,CP286,inactive
same,Potency,DFO2036,inactive
same,Potency,Dd2,inactive
same,Potency,HB3,inactive
same,Potency,P94_40,inactive
CC[C@H](C)[C@H]1O[C@]2(CC[C@@H]1C)C[C@@H]1C[C@@H](C/C=C(\C)[C@H](O[C@@H]3C[C@H](OC)[C@H](O[C@@H]4C[C@H](OC)[C@@H](O)[C@H](C)O4)[C@H](C)O3)[C@@H](C)/C=C/C=C3\CO[C@@H]4[C@H](O)C(C)=C[C@@H](C(=O)O1)[C@]34O)O2,Potency,[1],inactive
same,Potency,[2]; parasite line A,355 nM (active)
same,Potency,[2]; parasite line B,794 nM (active)
same,Potency,3D7,1410 nM (active)
same,Potency,ATS189,891 nM (active)
same,Potency,ATS95,1120 nM (active)
same,Potency,C2A,1410 nM (active)
same,Potency,CP185,1000 nM (active)
same,Potency,CP191,794 nM (active)
same,Potency,CP217,794 nM (active)
same,Potency,CP238,1260 nM (active)
same,Potency,CP250,891 nM (active)
same,Potency,CP252,794 nM (active)
same,Potency,CP256,708 nM (active)
same,Potency,CP262,1200 nM (active)
same,Potency,CP265,794 nM (active)
same,Potency,CP286,1260 nM (active)
same,Potency,DFO2036,794 nM (active)
same,Potency,Dd2,2240 nM (active)
same,Potency,HB3,2000 nM (active)
same,Potency,P94_40,1120 nM (active)
CCN(CC)CC(=O)Nc1c(C)cc(C)cc1C,Potency,[1],inactive
same,"activity, negative = inhibition",[2]; parasite line A,2.56%
same,"activity, negative = inhibition",[2]; parasite line B,6.57%
same,Potency,3D7,inactive
same,Potency,ATS189,inactive
same,Potency,ATS95,inactive
same,Potency,C2A,inactive
same,Potency,CP185,inactive
same,Potency,CP191,inactive
same,Potency,CP217,inactive
same,Potency,CP238,inactive
same,Potency,CP250,inactive
same,Potency,CP252,inactive
same,Potency,CP256,inactive
same,Potency,CP262,inactive
same,Potency,CP265,inactive
same,Potency,CP286,inactive
same,Potency,DFO2036,inactive
same,Potency,Dd2,inactive
same,Potency,HB3,inactive
same,Potency,P94_40,inactive
CN[C@H](C)CCC=C(C)C,Potency,[1],inactive
same,Potency,[2]; parasite line A,355 nM (active)
same,Potency,[2]; parasite line B,141 nM (active)
same,Potency,3D7,316 nM (active)
same,Potency,ATS189,282 nM (active)
same,Potency,ATS95,355 nM (active)
same,Potency,C2A,631 nM (active)
same,Potency,CP185,708 nM (active)
same,Potency,CP191,708 nM (active)
same,Potency,CP217,355 nM (active)
same,Potency,CP238,355 nM (active)
same,Potency,CP250,631 nM (active)
same,Potency,CP252,355 nM (active)
same,Potency,CP256,631 nM (active)
same,Potency,CP262,1070 nM (active)
same,Potency,CP265,398 nM (active)
same,Potency,CP286,398 nM (active)
same,Potency,DFO2036,398 nM (active)
same,Potency,Dd2,79.4 nM (active)
same,Potency,HB3,199 nM (active)
same,Potency,P94_40,178 nM (active)
NC(=O)C1CC2(NC(=O)NC2=O)c2cc(F)ccc2O1 (centres undefined),Potency,[1],inactive
same,"activity, negative = inhibition",[2]; parasite line A,9.13%
same,"activity, negative = inhibition",[2]; parasite line B,7.45%
same,Potency,3D7,inactive
same,Potency,ATS189,inactive
same,Potency,ATS95,inactive
same,Potency,C2A,inactive
same,Potency,CP185,inactive
same,Potency,CP191,inactive
same,Potency,CP217,inactive
same,Potency,CP238,inactive
same,Potency,CP250,inactive
same,Potency,CP252,inactive
same,Potency,CP256,inactive
same,Potency,CP262,inactive
same,Potency,CP265,inactive
same,Potency,CP286,inactive
same,Potency,DFO2036,inactive
same,Potency,Dd2,inactive
same,Potency,HB3,inactive
same,Potency,P94_40,inactive
CCCCC(=O)O[C@]1(C(=O)CO)CCC2C3CCC4=CC(=O)CCC4(C)C3C(O)CC21C (some centres undefined),Potency,[1],inactive
same,"activity, negative = inhibition",[2]; parasite line A,-2.08%
same,"activity, negative = inhibition",[2]; parasite line B,-4.71%
same,Potency,3D7,inactive
same,Potency,ATS189,inactive
same,Potency,ATS95,inactive
same,Potency,C2A,inactive
same,Potency,CP185,inactive
same,Potency,CP191,inactive
same,Potency,CP217,inactive
same,Potency,CP238,inactive
same,Potency,CP250,inactive
same,Potency,CP252,inactive
same,Potency,CP256,inactive
same,Potency,CP262,inactive
same,Potency,CP265,inactive
same,Potency,CP286,inactive
same,Potency,DFO2036,inactive
same,Potency,HB3,inactive
same,Potency,P94_40,inactive
CC1(C)CC1C(=O)N/C(=C/CCCCSCC(N)C(=O)O)C(=O)O (centres undefined),Potency,[1],inactive
same,"activity, negative = inhibition",[2]; parasite line A,9.99%
same,"activity, negative = inhibition",[2]; parasite line B,-1.88%
same,Potency,3D7,inactive
same,Potency,ATS189,inactive
same,Potency,ATS95,inactive
same,Potency,C2A,inactive
same,Potency,CP185,inactive
same,Potency,CP191,inactive
same,Potency,CP217,inactive
same,Potency,CP238,inactive
same,Potency,CP250,inactive
same,Potency,CP252,inactive
same,Potency,CP256,inactive
same,Potency,CP262,inactive
same,Potency,CP265,inactive
same,Potency,CP286,inactive
same,Potency,DFO2036,inactive
same,Potency,Dd2,inactive
same,Potency,HB3,inactive
same,Potency,P94_40,inactive
